Data: ChEMBL document CHEMBL3433997, “St. Jude Leishmania screening dataset” (2016)
Values joined by “and” are separate entries in the source; they are usually repeats but may differ in a detail not shown here. Identical values can stand only once.

Tests used:
Format in all cases: functional
[1] = biological target: Solute carrier family 2, facilitated glucose transporter member 1 (Homo sapiens) (UniProt P11166); experiment: ST_JUDE_LEISH: Cytotoxicity at 2uM final concentration against transgenic Leishmania Mexicana promastigotes LmGLUT1 that are glucose transport deficient and complemented with the human glucose transporter GLUT1. Activity is measured by DNA content using SYBR green in vitro
[2] = biological target: Hexose transporter 1 (Plasmodium falciparum) (UniProt O97467); experiment: ST_JUDE_LEISH: Cytotoxicity at 2uM final concentration against transgenic Leishmania Mexicana promastigotes LmPfHT that are glucose transport deficient and complemented with the Plasmodium falciparum hexose transporter. Activity is measured by DNA content using SYBR green in vitro
[3] = biological target: Glucose transporter (Leishmania mexicana) (UniProt O61059); experiment: ST_JUDE_LEISH: Cytotoxicity at 2uM final concentration against transgenic Leishmania Mexicana promastigotes LmGT2 that are glucose transport deficient and complemented with the L. Mexicana glucose transporter 2. Activity is measured by DNA content using SYBR green in vitro

Chain of Solute carrier family 2, facilitated glucose transporter member 1 (Homo sapiens) (P11166 whole entry): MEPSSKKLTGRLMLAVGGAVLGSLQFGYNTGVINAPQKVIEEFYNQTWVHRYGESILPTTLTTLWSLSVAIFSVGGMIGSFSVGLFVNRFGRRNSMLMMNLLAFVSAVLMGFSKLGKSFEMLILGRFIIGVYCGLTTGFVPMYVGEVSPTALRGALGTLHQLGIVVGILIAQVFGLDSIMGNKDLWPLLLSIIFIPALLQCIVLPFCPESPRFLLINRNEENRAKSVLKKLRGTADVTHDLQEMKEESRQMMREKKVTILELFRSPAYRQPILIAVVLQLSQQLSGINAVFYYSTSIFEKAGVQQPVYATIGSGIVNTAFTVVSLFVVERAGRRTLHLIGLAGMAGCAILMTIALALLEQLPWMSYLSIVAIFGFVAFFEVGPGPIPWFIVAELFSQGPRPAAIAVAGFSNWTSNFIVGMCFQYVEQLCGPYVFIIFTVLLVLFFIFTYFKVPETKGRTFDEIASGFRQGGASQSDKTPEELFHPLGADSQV

| Compound | inhibition [1] | inhibition [2] | inhibition [3] |
| --- | --- | --- | --- |
| CN(C)CCc1c[nH]c2ccc(C(=O)Nc3ccc(-c4ccncc4)cc3)cc12 | 0.58% | 0.83% | 0.61% |
| COCCNCc1ccc(-c2ccc(CN(C(=O)NC3CCCCC3)C3CCN(Cc4ccccc4)CC3)cc2)cc1 | 2.65% | 2% | -1.48% |
| C=CCOc1ccccc1CNCC(O)c1cccc(C(F)(F)F)c1 (stereo not given) | 2.78% | 3.47% | 2.61% |
| Cc1cccc2[nH]cc(C3CCN(CC4CCC(NC(=O)/C=C/c5ccc(Cl)c(Cl)c5)CC4)CC3)c12 (stereo not given) | 0.63% | 6.74% | 0.15% |
| Oc1ccc2[nH]cc(C3=CCN(Cc4ccccc4)CC3)c2c1 | 11.2% | 10.5% | 10.4% |
| CCC1(C)N=C(N)N=C(N)N1c1ccc(Cl)cc1 (stereo not given) | 3.87% | -0.9% | 2.79% |
| CCCCCc1cc(O)c2c(c1)OC(C)(C)c1ccncc1-2 | 0.55% | 0.66% | 3.5% |
| Cc1[nH]c2ccccc2c1C1=CCN(CCCCC2(C)C(=O)Nc3cccc(F)c32)CC1 (stereo not given) | 0.46% | -0.62% | 0.65% |
| CCCCC1(NC(=O)[C@H](CC(C)C)Nc2ccc(C#N)c3ccccc23)CCCCC1 | 1.12% | 4.9% | 2.56% |
| CN(c1cc(NC(=O)c2cccs2)ccn1)C1CCN(Cc2ccccc2)CC1 | 0.59% | 3.13% | 2.09% |
| COC(=O)c1ccc(CC(C)NCC(O)c2ccc(Cl)c(Cl)c2)cc1 (stereo not given) | 6.46% | 3.9% | 5.96% |
| O=C(Cc1c(-c2ccccc2)[nH]c2ccccc12)NC1CCC(CN2CCC(c3c[nH]c4ccccc34)CC2)CC1 (stereo not given) | 4.32% | 4% | 2.03% |
| COCC(=O)N(Cc1ccccc1-c1cccc(CNCCc2ccccc2)c1)C1CCN(Cc2ccccc2)CC1 | 0.81% | 0.92% | 3.9% |
| OC(CNC1CCCCCCC1)c1ccc(Cl)c(Cl)c1 (stereo not given) | 1.96% | 2.06% | 2.43% |
| O=C(/C=C/c1ccccc1Cl)NC1CCC(CN2C3CCC2CC(c2c[nH]c4ccccc24)C3)CC1 (stereo not given) | 2.84% | -0.31% | 5.5% |
| CC(C)CNCc1cccc(-c2ccc(CN(C(=O)c3cccs3)C3CCN(Cc4ccccc4)CC3)cc2)c1 | 2.62% | 4.53% | 6.86% |
| O=C(/C=C/c1ccc(Cl)c(Cl)c1)NC1CCC(CN2CCC(c3c[nH]c4ccc(O)cc34)CC2)CC1 (stereo not given) | 1.43% and 1.97% | 0.14% and 2.98% | -2.67% and 3.13% |
| CCOC(=O)CCCN1C(=O)CN=C(c2ccccc2)c2cc(Cl)ccc21 | -1.02% | 0.13% | 3.48% |

| Compound | inhibition [1] | inhibition [2] | inhibition [3] |
| --- | --- | --- | --- |
| O=C(/C=C/c1cccc(F)c1)NC1CCC(CN2CCC(c3c[nH]c4ccccc34)CC2)CC1 (stereo not given) | 2.52% and 1.33% | -0.05% and 2.1% | -1.71% and 2.77% |
| FC(F)(F)c1cccc(N2CCC(CN3CCC(c4c[nH]c5ccccc45)CC3)CC2)n1 | 7.61% | 6.91% | 7.85% |
| O=C(NC1CCC(N2CCC3(CC2)C(=O)NCN3c2ccccc2)CC1)c1cc2ccccc2[nH]1 (stereo not given) | -0.44% | -0.89% | 0.13% |
| COc1ccc(CCNCc2ccc3c(C)cc(N)nc3c2)cc1 | 0.82% | 2.73% | 2.71% |
| CC(Cc1ccc(Oc2ccc(Cl)cc2)cc1)NCC(O)c1cccc(Cl)c1 (stereo not given) | -2.67% | -2.38% | -1.74% |
| C#CCN1CCC2=C(C1)c1c(O)cc(C(C)CCCc3ccc(F)cc3)cc1OC2(C)C (stereo not given) | 1.13% | 0.61% | 0.09% |
| CC[C@H]1CN2CC[C@@H]1C[C@H]2[C@H](O)c1ccnc2ccc(Cl)cc12 | 2.97% | 3.95% | 3.25% |
| CN(CC(=O)N1CCN(S(=O)(=O)c2cccc(Cl)c2)CC1CN1CCCC1)c1ccc(Cl)c(Cl)c1 (stereo not given) | 0.54% | 1.78% | 2.07% |
| COc1ccc(NC(=S)NC(NC(=O)CF)C(Cl)(Cl)Cl)cc1[N+](=O)[O-] (stereo not given) | 3.05% | -3.38% | -1.65% |
| O=C(NC1CCC(CN2CCC(c3c[nH]c4ccccc34)CC2)CC1)c1cc2ccccc2o1 (stereo not given) | 2.54% | 0.9% | -2.2% |
| O=C(C=Cc1ccc(F)c(Br)c1)NC1CCC(CN2CCC(c3c[nH]c4ccccc34)CC2)CC1 (stereo not given) | 0.26% and 5.78% | -0.2% and 4.24% | -1.48% and 3.84% |
| CC(=O)Nc1ccc(OCCN(CC(C)C)c2ccc(C#N)c(C(F)(F)F)c2)c(Cl)c1 | 3.54% | 2.7% | 2.53% |
| Cc1nc(C)c(-c2ccc(Oc3ccc(OC(F)(F)F)cc3)cc2)c(OC(=O)N(CCNC(C)C)C(C)C)c1Br | 5.43% | 8.45% | 5.04% |
| O=C(O)c1ccc2nc(-c3ccc(-c4ccccc4)cc3)n(C3CCN(Cc4ccc(-c5ncc[nH]5)cc4)CC3)c2c1 | 9.41% | 8.89% | 8.84% |
| CC(C)CN1CCC(N(C)c2cc(NC(=O)c3cccc(F)c3)ccn2)CC1 | -1.6% | 0.49% | 0.5% |
| Cc1c(C)c2c(c(C)c1O)CC[C@](C)(C(=O)NC1CCC(CN3CCC(c4c[nH]c5ccccc45)CC3)CC1)O2 (stereo not given in full) | -0.89% and 2.73% | 2.05% and 2.37% | -1.4% and -1.2% |
| Oc1cccc(C2CCCN(Cc3cccc4cc[nH]c34)C2)c1 (stereo not given) | 2.13% | 4% | 3.75% |
